Measurements reported in PubChem BioAssay AID602481 (Broad Institute, 2012).
“And” between values parts separate entries of the source, which are not always exact repeats. Identical values can stand only once. The campaign covered roughly 360,000 compounds. About 340 (0.094%) were called active. No stated cut-off is given here; in the data, active means inhibition above about 40%; inconclusive means no clear call, values can overlap the other calls; inactive means below that. Many of the other results were omitted from the sample, so actives are more common in it than they were. Where a structure was tested more than once in an assay, its records may differ in their call.

tested on: 7,8-diaminopelargonic acid synthase BioA (Mycobacterium tuberculosis); assay: M. tuberculosis BioA enzyme inhibitors, primary screen, biochemical, plate reader, single point, HTS (AID 602481); details: purified M. tuberculosis BioA enzyme, at 9.99 µM, stronger effect = higher value

| SMILES | inhibition |
| --- | --- |
| C[C@@H]1CN([C@@H](C)CO)C(=O)c2cc(C#C[C@@H](C)O)cnc2O[C@H]1CN(C)CC1CCOCC1 | -0.205% (inactive) |
| COCCNC(=O)C[C@H]1C=C[C@@H](NS(=O)(=O)c2ccc(C)cc2)[C@@H](CO)O1 | -2.72% (inactive) |
| Cc1cc(=O)oc2c(C)c(OC(C)C(=O)NC3CCN(Cc4ccccc4)CC3)ccc12 (configuration not stated) | -3.72% (inactive) |
| CC(C)(C)[S@@](=O)N1Cc2cc(C(=O)N3CCCCC3)nc(-c3cccc(-c4cccc(C#N)c4)c3)c2[C@H]1CCO | 0.956% (inactive) |
| Cc1noc(C)c1NC(=O)Nc1cccc2c1O[C@H](CN(C)S(C)(=O)=O)[C@H](C)CN([C@H](C)CO)C2=O | 3.42% (inactive) |
| CC(=O)N1[C@H](CO)[C@H]2c3ccccc3N(C(=O)c3ccc(F)cc3)C[C@H]21 | -3.14% (inactive) |
| C[C@@H]1CN([C@@H](C)CO)S(=O)(=O)c2ccc(-c3cncnc3)cc2O[C@@H]1CN(C)C(=O)C1CC1 | -2.8% (inactive) |
| C/C=C/c1cnc2c(c1)C(=O)N([C@H](C)CO)C[C@@H](C)[C@H](CN(C)Cc1cccc(C(=O)O)c1)O2 | 0.203% (inactive) |
| Cc1cc(C(=O)Nc2cccc3c2O[C@@H](CN(C)Cc2ccc4c(c2)OCO4)[C@@H](C)CN([C@@H](C)CO)C3=O)n(C)n1 | -2.65% (inactive) |
| C/C=C/c1ccc2c(c1)O[C@@H](CN(C)S(C)(=O)=O)[C@@H](C)CN([C@H](C)CO)S2(=O)=O | 3.09% (inactive) |
| O=C(Nc1ccc2c(c1)OCO2)N[C@H]1CC[C@H](CCNC(=O)C2CCC2)O[C@@H]1CO | 5.56% (inactive) |
| COCCNC(=O)C[C@H]1CC[C@@H]2[C@H](COc3ccc(NC(=O)Nc4cccc(F)c4)cc3C(=O)N2C)O1 | 44.7% (active) |
| COc1cc(-c2n[nH]c(=S)n2Cc2ccccc2)cc(OC)c1OC | 69.8% (active) |
| CC(C)Oc1ccc(CCc2n[nH]c(=S)n2Cc2ccccc2)cc1 | 0.782% (inactive) |
| O=C(C[C@@H]1C=C[C@@H](NC(=O)c2ccccn2)[C@@H](CO)O1)NCc1cc(F)cc(F)c1 | -2.07% (inactive) |
| CC(C)CC#Cc1ccc2c(c1)O[C@H](CN(C)C(=O)Cc1cccnc1)[C@H](C)CN([C@@H](C)CO)S2(=O)=O | 5.43% (inactive) |
| CCC(=O)Nc1ccc2c(c1)OC[C@@H](C)N(Cc1ccccn1)C[C@H](C)[C@@H](OC)CN(C)C2=O | 0.9% (inactive) |
| COCC(=O)Nc1ccc2c(c1)OC[C@@H](C)N(Cc1ccccn1)C[C@H](C)[C@@H](OC)CN(C)C2=O | -0.629% (inactive) |
| COc1ccc(NC(=O)N(C)C[C@H]2OCCCC[C@H](C)Oc3ccc(NC(=O)c4ccncc4)cc3C(=O)N([C@H](C)CO)C[C@@H]2C)cc1 | -0.437% (inactive) |
| CO[C@@H]1CN(C)C(=O)c2cc(NC(=O)c3cnccn3)ccc2OC[C@@H](C)N(C(=O)C2CC2)C[C@@H]1C | 9.9% (inactive) |
| CN1C(=O)c2cc(NC(=O)c3cccc(F)c3)ccc2OC[C@H]2O[C@@H](CC(=O)NCc3ccccc3Cl)CC[C@@H]21 | 0.94% (inactive) |

| SMILES | inhibition |
| --- | --- |
| CC(=O)N[C@@H]1C=C[C@H](CC(=O)NCC2CCCCC2)O[C@H]1CO | -0.006% (inactive) |
| CC(=O)O[C@]1(C(C)=O)CC[C@H]2[C@@H]3C=C(C)C4=CC(=O)CC[C@]4(C)[C@H]3CC[C@@]21C | 13.2% (inactive) and 51.3% (active) |
| CCCN1[C@H](C(=O)N2CCOCC2)[C@@H](CO)[C@@H]2Cn3c(ccc(/C=C/c4ccccc4)c3=O)[C@@H]21 | -3.1% (inactive) |
| O=C(C[C@H]1CC[C@H](NC(=O)c2ccc3c(c2)OCO3)[C@H](CO)O1)NCc1ccc(Oc2ccccc2)cc1 | 2.15% (inactive) |
| Cc1ccc(S(=O)(=O)N(C)C[C@@H]2Oc3c(NC(=O)NC(C)C)cccc3C(=O)N([C@H](C)CO)C[C@H]2C)cc1 | -1.17% (inactive) |
| C[C@@H]1CN([C@@H](C)CO)C(=O)c2cccc(NS(=O)(=O)c3ccc(F)cc3)c2O[C@H]1CN(C)S(=O)(=O)c1cccs1 | -1.23% (inactive) |
| COCc1cn(CC[C@H]2CC[C@@H](NC(=O)Nc3ccc(OC)cc3)[C@@H](CO)O2)nn1 | 4.23% (inactive) |
| CC(C)n1cnc2c(NCc3ccccc3)cc(OCC3CCN(C)CC3)cc21 | 5.28% (inactive) |
| CCCN(C)C[C@@H]1Oc2ncc(C#CC3CC3)cc2C(=O)N([C@H](C)CO)C[C@H]1C | -2.63% (inactive) |
| C=CCOc1nc2c(c(=O)n(C)c(=O)n2C)n1Cc1ccc(Cl)cc1Cl | -1.57% (inactive) |
| C[C@@H]1CN([C@@H](C)CO)C(=O)c2cc(/C=C/c3ccccc3)cnc2O[C@@H]1CN(C)C(=O)CN(C)C | -0.866% (inactive) |
| CN1C(=O)c2cc(NC(=O)c3ccc(F)c(F)c3)ccc2OC[C@H]2O[C@@H](CC(=O)N3CCCCC3)CC[C@H]21 | 4.19% (inactive) |
| CN1c2ccc(C3=CCCCC3)cc2[C@@H]2[C@@H](CCN2S(=O)(=O)c2ccccc2F)[C@H]1CO | -2.02% (inactive) |
| COc1ccc(NC(=O)N(C)C[C@H]2OCCCC[C@@H](C)Oc3ccc(NC(=O)Nc4ccc5c(c4)OCO5)cc3C(=O)N([C@H](C)CO)C[C@@H]2C)cc1 | -1.28% (inactive) |
| COCCN(C[C@H]1[C@H](c2ccccc2)[C@@H](CO)N1C(C)=O)C(=O)c1cccnc1 | 4.64% (inactive) |
| CCC(=O)Nc1ccc2c(c1)C(=O)N(C)[C@@H]1CC[C@H](CC(=O)NCc3ccccc3)O[C@H]1CO2 | -0.647% (inactive) |
| Cc1nc2nc(SCC(=O)NCc3ccco3)nn2c(C)c1Cc1ccccc1 | 45.5% (active) |
| CCC(=O)N1[C@H](C(=O)NCc2ccc(F)cc2)[C@@H](CO)[C@@H]2Cn3c(ccc(C4=CCCCC4)c3=O)[C@@H]21 | -2.21% (inactive) |
| CCCNC(=O)N1C[C@H](C)[C@H](OC)CN(C)C(=O)c2cc(NC(=O)CC)ccc2OC[C@H]1C | 0.679% (inactive) |
| O=C(C[C@@H]1C=C[C@@H](NC(=O)C2CC2)[C@H](CO)O1)NCCCN1CCOCC1 | -6.18% (inactive) |
| CC(C)(C)C1CCc2c(sc3nc(SCC(N)=O)nc(N)c23)C1 (configuration not stated) | 7.83% (inactive) |
